Measured values reported in PubChem BioAssay (Tox21).
Results filed as inconclusive are left out. The source made the active and inactive calls. Unless noted, calls come from the whole dose curve.

Experiments:
[1] = Nuclear factor erythroid 2-related factor 2/antioxidant responsive element (Nrf2/ARE) small molecule agonists: qHTS cell viability counter screen in human keratinocytes (AID 1919968; active = well fitted curve in the direction sought with a large enough effect in the repeat runs; an effect the other way counts as inactive or inconclusive; note: nearly all actives have a fitted effect of over 55% in size)
Outline: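 KeratinoSens cells (HaCaT keratinocytes stably carrying an ARE-luciferase reporter) were seeded at 1,500 cells/well and rested 5 h at 37 C/5% CO2. They were then exposed to compounds in DMSO for 23 h. Viability was read by CellTiter-Fluor fluorescence after 1 h.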

[2] = Nuclear factor erythroid 2-related factor 2/antioxidant responsive element (Nrf2/ARE) small molecule agonists: luciferase reporter gene qHTS assay in human keratinocytes (AID 1919969); note: nearly all actives have a fitted effect of over 35% in size
[3] = molecular target: Gonadotropin-releasing hormone receptor (Homo sapiens) (UniProt P30968); experiment: Human gonadotropin-releasing hormone receptor (GnRHR) small molecule agonists, calcium flux assay in GnRHR-HEK293 cells (AID 1920063); note: nearly all actives have a fitted effect of over 35% in size
Sequence of Gonadotropin-releasing hormone receptor (Homo sapiens) (P30968 whole entry, looked up): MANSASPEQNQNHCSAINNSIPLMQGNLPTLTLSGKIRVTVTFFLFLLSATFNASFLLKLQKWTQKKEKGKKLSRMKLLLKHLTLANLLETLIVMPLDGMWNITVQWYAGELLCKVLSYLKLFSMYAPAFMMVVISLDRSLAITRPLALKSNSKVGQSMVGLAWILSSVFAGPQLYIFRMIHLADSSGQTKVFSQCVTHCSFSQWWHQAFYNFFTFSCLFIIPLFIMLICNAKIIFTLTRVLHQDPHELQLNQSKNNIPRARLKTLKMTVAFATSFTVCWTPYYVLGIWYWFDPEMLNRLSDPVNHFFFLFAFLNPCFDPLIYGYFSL
Outline: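 HEK293 cells stably expressing human GnRHR were plated 18 h at 37 °C, loaded with calcium dye 1 h at 37 °C, then given compound in agonist mode; fluorescence (Ex/Em 480/540) read kinetically for 3 min at 1 s intervals.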

[4] = molecular target: KiSS-1 receptor (Homo sapiens) (UniProt Q969F8); experiment: Human kisspeptin (KISS1R) small molecule agonists, calcium flux assay in KISS1R-HEK293 cells (AID 1920064; active = well fitted curve in the direction sought with a large enough effect in the repeat runs; an effect the other way counts as inactive or inconclusive)
Sequence of KiSS-1 receptor (Homo sapiens) (Q969F8 whole entry, looked up): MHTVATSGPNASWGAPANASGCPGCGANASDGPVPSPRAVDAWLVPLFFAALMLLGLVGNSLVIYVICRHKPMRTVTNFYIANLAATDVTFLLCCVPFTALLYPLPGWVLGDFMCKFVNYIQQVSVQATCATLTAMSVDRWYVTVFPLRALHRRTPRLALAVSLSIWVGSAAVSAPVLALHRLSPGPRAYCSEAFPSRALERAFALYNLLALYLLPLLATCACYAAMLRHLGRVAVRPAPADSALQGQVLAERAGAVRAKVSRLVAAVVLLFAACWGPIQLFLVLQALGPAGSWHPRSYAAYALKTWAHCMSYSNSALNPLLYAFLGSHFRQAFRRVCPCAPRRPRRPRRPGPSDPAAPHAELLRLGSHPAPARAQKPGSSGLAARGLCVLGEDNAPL
Outline: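 HEK293 cells stably expressing human KISS1R were plated 18 h at 37 °C, loaded with calcium dye for 1 h at 37 °C, then given compound by pin tool. Fluorescence (Ex/Em 480/540) was read kinetically for 3 min.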

[5] = G protein-coupled receptor (GPCR) small molecule agonists, calcium flux assay: HEK293 wild type cell line counter screen (AID 1920065)
Outline: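 Cells were plated and cultured 18 h at 37 C/5% CO2, then loaded with calcium dye for 1 h at 37 C. Compounds in DMSO were pin-transferred in agonist mode, and fluorescence (Ex/Em 480/540) was read kinetically for 3 min at 1 s intervals.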

[6] = p53 small molecule agonists, cell-based qHTS assay with human liver microsomes (AID 1963577)
Outline: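 p53RE-bla cells, 4,000/well, compound added after 5 h, with human liver microsomes 0.5 mg/mL and NADPH 0.5 mg/mL final; 16 h at 37 C, then LiveBLAzer 2 h RT, fluorescence.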

[7] = p53 small molecule agonists, cell-based qHTS assay with rat liver microsomes (AID 1963578)
Outline: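 p53RE-bla cells, 4,000/well, pre-incubated 5 h, then given compounds plus rat liver microsomes (0.5 mg/mL final) and NADPH (0.5 mg/mL final). Incubation 16 h at 37 C; beta-lactamase reporter read by LiveBLAzer fluorescence after 2 h at room temperature.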

[8] = p53 small molecule agonists, cell-based qHTS assay with human liver microsomes: qHTS cell viability counter screen (AID 1963579); note: nearly all actives have a fitted effect of over 45% in size
Outline: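 p53RE-bla cells, 4,000/well, dosed 5 hours after plating, with human liver microsomes (0.5 mg/mL final) plus NADPH (0.5 mg/mL final), 16 hours at 37 C. Viability read as CellTiter-Glo luminescence after 30 min at room temperature.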

[9] = p53 small molecule agonists, cell-based qHTS assay with rat liver microsomes: qHTS cell viability counter screen (AID 1963580); note: nearly all actives have a fitted effect of over 45% in size
Outline: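 p53RE-bla HCT-116 cells (4,000/well) rested 5 h at 37 C, then given Tox21 compounds in DMSO with rat liver microsomes (0.5 mg/mL final) plus NADPH (0.5 mg/mL final) for 16 h at 37 C. Viability read by CellTiter-Glo luminescence after 30 min at room temperature.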

[10] = p53 small molecule agonists, cell-based qHTS assay: qHTS cell viability counter screen (AID 1963581); note: nearly all actives have a fitted effect of over 45% in size
Outline: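 p53RE-bla HCT-116 cells were exposed to compounds for 16 h at 37 C; after the beta-lactamase FRET read in the same wells, CellTiter-Glo was added and luminescence (intracellular ATP) read after 30 min at room temperature.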

[11] = p53 small molecule agonists, cell-based qHTS assay (AID 1963582; active = well fitted activation curve with a large enough effect in the signal ratio in the repeat runs, not every such curve was filed as active; the % refers to the signal ratio)
Outline: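 p53RE-bla beta-lactamase reporter cells rested 5 h at 37 C/5% CO2, then received compounds in DMSO by pin transfer and were incubated 16 h at 37 C. LiveBLAzer B/G FRET substrate was loaded for 2 h at room temperature before fluorescence reading.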

[12] = molecular target: 5-hydroxytryptamine receptor 2A (Homo sapiens) (UniProt P28223); experiment: 5-hydroxytryptamine receptor 2A (HTR2A) small molecule antagonists, cell-based qHTS assay (AID 1963586); note: nearly all actives have a fitted effect of over 45% in size
Sequence of 5-hydroxytryptamine receptor 2A (Homo sapiens) (P28223 whole entry, looked up): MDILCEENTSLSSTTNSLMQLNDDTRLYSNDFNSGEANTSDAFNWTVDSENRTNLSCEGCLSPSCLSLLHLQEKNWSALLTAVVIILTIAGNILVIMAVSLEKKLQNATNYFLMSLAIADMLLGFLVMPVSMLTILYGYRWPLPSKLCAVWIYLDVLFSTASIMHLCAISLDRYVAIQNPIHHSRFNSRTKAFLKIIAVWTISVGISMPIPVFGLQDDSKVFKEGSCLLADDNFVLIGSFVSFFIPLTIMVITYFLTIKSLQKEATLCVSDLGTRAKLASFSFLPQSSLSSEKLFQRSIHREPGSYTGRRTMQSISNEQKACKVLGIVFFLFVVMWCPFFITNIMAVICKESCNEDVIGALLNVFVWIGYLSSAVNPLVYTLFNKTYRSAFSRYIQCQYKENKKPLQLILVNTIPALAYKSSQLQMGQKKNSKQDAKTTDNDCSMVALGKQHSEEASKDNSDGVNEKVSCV
Outline: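 Antagonist-mode intracellular calcium assay: DOI (4 nM) added after 5 min compound pre-incubation at room temperature to dye-loaded HTR2A-CHO cells. Fluorescence followed for 3 min, sampled every second.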

[13] = molecular target: 5-hydroxytryptamine receptor 2A (Homo sapiens) (UniProt P28223); experiment: 5-hydroxytryptamine receptor 2A (HTR2A) small molecule agonists, cell-based qHTS assay (AID 1963587); note: nearly all actives have a fitted effect of over 30% in size
Outline: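 HTR2A-CHO cells, plated 18 h at 37 C/5% CO2, dye-loaded 1 h at 37 C; compounds in DMSO added by pin tool (agonist mode). Intracellular calcium flux read as kinetic fluorescence on FDSS over 2 min at 1 s intervals.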

[14] = molecular target: Muscarinic acetylcholine receptor M1 (Homo sapiens) (UniProt P11229); experiment: Cholinergic receptor muscarinic 1 (CHRM1) small molecule antagonists, cell-based qHTS assay (AID 1963588); note: nearly all actives have a fitted effect of over 40% in size
Sequence of Muscarinic acetylcholine receptor M1 (Homo sapiens) (P11229 whole entry, looked up): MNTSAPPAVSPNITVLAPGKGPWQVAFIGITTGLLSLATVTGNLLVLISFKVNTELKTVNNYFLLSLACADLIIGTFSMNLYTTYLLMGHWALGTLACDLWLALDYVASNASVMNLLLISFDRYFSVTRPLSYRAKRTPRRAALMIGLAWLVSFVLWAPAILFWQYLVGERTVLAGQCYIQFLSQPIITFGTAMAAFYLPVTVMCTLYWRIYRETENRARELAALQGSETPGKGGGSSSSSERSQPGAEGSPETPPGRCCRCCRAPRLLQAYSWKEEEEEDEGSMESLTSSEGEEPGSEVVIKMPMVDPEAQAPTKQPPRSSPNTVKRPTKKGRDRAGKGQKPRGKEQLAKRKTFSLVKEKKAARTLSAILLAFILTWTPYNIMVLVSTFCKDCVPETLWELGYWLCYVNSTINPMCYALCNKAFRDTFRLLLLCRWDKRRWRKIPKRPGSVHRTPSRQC
Outline: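 CHRM1-CHO calcium-flux assay, antagonist mode. Cells were seeded 18 h, dye-loaded 1 h at 37 C and given compound for 5 min at RT, then acetylcholine was added at 50nM. FDSS fluorescence was read 3 min; 15 concentrations, three runs.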

[15] = molecular target: Muscarinic acetylcholine receptor M1 (Homo sapiens) (UniProt P11229); experiment: Cholinergic receptor muscarinic 1 (CHRM1) small molecule agonists, cell-based qHTS assay (AID 1963589); note: nearly all actives have a fitted effect of over 35% in size
Outline: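 CHO cells stably expressing human CHRM1, seeded 18 h at 37 C/5% CO2, dye-loaded 1 h at 37 C, then given compound in agonist mode; intracellular calcium fluorescence read kinetically at 1 s intervals. Fifteen concentrations, three independent runs.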

[16] = cAMP Responsive Elements (CRE) small molecule agonists, cell-based qHTS assay (AID 1963590)
Outline: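 CRE-bla HEK 293T cells in DMEM with 10% dialyzed FBS, NEAA, pyruvate and 25 mM HEPES were plated 18 h at 37 C/5% CO2, then exposed to compounds in DMSO for 3 h before LiveBLAzer B/G FRET substrate addition.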

[17] = cAMP Responsive Elements (CRE) small molecule antagonists, cell-based qHTS assay (AID 1963591; active = well fitted inhibition curve with a large enough effect in the signal ratio in the repeat runs, not every such curve was filed as active; the % refers to the signal ratio)
Outline: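 CRE-bla HEK293T cells were plated 18 h at 37 °C/5% CO2, pinned with compound in DMSO, then stimulated with NKH477 at 0.25 uM final for 3 h. LiveBLAzer B/G FRET substrate was added and plates incubated 2 h at room temperature.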

[18] = molecular target: Beta-2 adrenergic receptor (Homo sapiens) (UniProt P07550); experiment: Adrenergic beta2 receptor (ADRB2) small molecule antagonists, cell-based qHTS assay (AID 1963592); note: series mostly up to about 92 µM; nearly all actives have a fitted effect of over 50% in size
Sequence of Beta-2 adrenergic receptor (Homo sapiens) (P07550 whole entry, looked up): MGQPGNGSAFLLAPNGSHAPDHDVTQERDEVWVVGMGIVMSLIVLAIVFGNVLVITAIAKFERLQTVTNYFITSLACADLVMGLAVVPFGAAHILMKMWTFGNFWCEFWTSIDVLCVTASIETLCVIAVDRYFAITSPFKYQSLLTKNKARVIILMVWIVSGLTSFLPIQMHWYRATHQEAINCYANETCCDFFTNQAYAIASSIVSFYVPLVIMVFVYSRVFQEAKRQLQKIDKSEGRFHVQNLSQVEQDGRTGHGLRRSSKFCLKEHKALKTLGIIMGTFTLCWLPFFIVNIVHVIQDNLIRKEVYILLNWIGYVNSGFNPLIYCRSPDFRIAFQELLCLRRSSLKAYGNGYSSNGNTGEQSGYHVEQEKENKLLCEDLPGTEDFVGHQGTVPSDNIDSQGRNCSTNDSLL
Outline: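 Cells (CHO, stable ADRB2 overexpression) incubated 18-20hr at 37C; compounds added from DMSO; agonist mix (1nM isoproterenol, 100uM IBMX, 25uM Ro-20-1724) added; 0.5hr RT; d2-cAMP and anti-cAMP-cryptate added; 1hr RT; 665/615 nm read.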

[19] = molecular target: D(2) dopamine receptor (Homo sapiens) (UniProt P14416); experiment: Dopamine D2 receptor (DRD2) small molecule agonists, cell-based qHTS assay (AID 1963594); note: nearly all actives have a fitted effect of over 35% in size
Sequence of D(2) dopamine receptor (Homo sapiens) (P14416 whole entry, looked up): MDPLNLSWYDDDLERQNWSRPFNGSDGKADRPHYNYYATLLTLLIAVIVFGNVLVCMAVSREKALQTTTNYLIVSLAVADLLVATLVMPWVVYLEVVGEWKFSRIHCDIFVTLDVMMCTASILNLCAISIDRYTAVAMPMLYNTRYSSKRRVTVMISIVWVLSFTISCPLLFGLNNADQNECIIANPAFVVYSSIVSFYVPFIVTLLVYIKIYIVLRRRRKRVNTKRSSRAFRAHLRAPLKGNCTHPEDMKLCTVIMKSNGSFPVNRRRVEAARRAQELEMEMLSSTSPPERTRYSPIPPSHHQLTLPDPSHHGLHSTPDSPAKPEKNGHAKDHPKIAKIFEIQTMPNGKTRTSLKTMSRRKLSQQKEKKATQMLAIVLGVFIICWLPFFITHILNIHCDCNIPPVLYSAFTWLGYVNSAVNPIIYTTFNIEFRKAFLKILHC
Outline: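 HEK293 cells stably expressing DRD2 were cultured 24 h at 37 C, then given Ro20-1724 (0.1 mM final) and compounds for 10 min at room temperature. NKH477 (200nM) was then added for 30 min. cAMP was read by HTRF.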

[20] = molecular target: D(2) dopamine receptor (Homo sapiens) (UniProt P14416); experiment: Dopamine D2 receptor (DRD2) small molecule antagonists, cell-based qHTS assay (AID 1963595; active = well fitted inhibition curve with a large enough effect in the signal ratio in the repeat runs, with a control signal flat; the % refers to the signal ratio)
Outline: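 HEK293 cells stably expressing DRD2, preincubated with 0.1 mM Ro20-1724 and compounds 10 min, were stimulated with 200 nM NKH477 plus 12 nM quinpirole for 30 min at room temperature; cAMP measured by HTRF (665/620 nm).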
% is set by controls: 0 for no effect and ±100 for the full control effect.

CC1(C)S[C@@H]2[C@H](NC(=O)COc3ccccc3)C(=O)N2[C@H]1C(=O)O
inactive: Potency [1] | Potency [2] | Potency [3] | Potency [4] | Potency [5] | Potency [6] | Potency [7] | Potency [8] | Potency [9] | Potency [10] | Potency [11] | Potency [12] | Potency [13] | Potency [14] | Potency [15] | Potency [16] | Potency [17] | Potency [18] | Potency [19] | Potency [20]

Cc1cc(=O)[nH]c(=S)[nH]1
inactive: Potency [1] | Potency [2] | Potency [3] | Potency [4] | Potency [5] | Potency [6] | Potency [7] | Potency [8] | Potency [9] | Potency [10] | Potency [11] | Potency [12] | Potency [13] | Potency [14] | Potency [15] | Potency [16] | Potency [17] | Potency [18] | Potency [19] | Potency [20]

NCCN1CCNCC1
inactive: Potency [1] | Potency [2] | Potency [3] | Potency [4] | Potency [5] | Potency [6] | Potency [7] | Potency [8] | Potency [9] | Potency [10] | Potency [11] | Potency [12] | Potency [13] | Potency [14] | Potency [15] | Potency [16] | Potency [17] | Potency [18] | Potency [19]

Nc1nc2ncc(CNc3ccc(C(=O)N[C@@H](CCC(=O)O)C(=O)O)cc3)nc2c(=O)[nH]1
inactive: Potency [1] | Potency [2] | Potency [3] | Potency [4] | Potency [5] | Potency [6] | Potency [7] | Potency [8] | Potency [9] | Potency [10] | Potency [11] | Potency [12] | Potency [13] | Potency [14] | Potency [15] | Potency [16] | Potency [17] | Potency [18] | Potency [19] | Potency [20]

CCC[C@H](N[C@@H](C)C(=O)N1[C@H](C(=O)O)C[C@@H]2CCCC[C@@H]21)C(=O)OCC
inactive: Potency [1] | Potency [2] | Potency [3] | Potency [4] | Potency [5] | Potency [6] | Potency [7] | activity change, negative = cytotoxicity [8] -3.18% [at 13.5 µM] | Potency [9] | Potency [10] | Potency [11] | Potency [12] | Potency [13] | Potency [14] | Potency [15] | Potency [16] | Potency [17] | Potency [18] | Potency [19] | Potency [20]

CCCCCCCCO
inactive: Potency [1] | Potency [2] | Potency [3] | Potency [4] | Potency [5] | Potency [6] | Potency [7] | Potency [8] | Potency [9] | Potency [10] | Potency [11] | Potency [12] | Potency [13] | Potency [14] | Potency [15] | Potency [16] | Potency [17] | Potency [18] | Potency [19] | Potency [20]

Cc1ccc(S(=O)(=O)NCl)cc1
inactive: Potency [1] | Potency [2] | Potency [3] | Potency [4] | Potency [5] | Potency [6] | Potency [7] | Potency [8] | Potency [9] | Potency [10] | Potency [11] | Potency [12] | Potency [13] | Potency [14] | Potency [15] | Potency [16] | Potency [17] | Potency [18] | Potency [19] | Potency [20]

Cc1ccccc1C=O
inactive: Potency [1] | Potency [2] | Potency [3] | Potency [4] | Potency [5] | Potency [6] | Potency [7] | Potency [8] | Potency [9] | Potency [10] | Potency [11] | Potency [12] | Potency [13] | Potency [14] | Potency [15] | Potency [16] | Potency [17] | Potency [18] | Potency [19] | Potency [20]
